# Test results reported in PubChem BioAssay (EPA / NIEHS).
# Several values for one entry are separate records, joined by “and”; a condition that tells them apart may be missing. Identical values can stand only once. Results filed as inconclusive are left out. The source holds several records for some structures; these can differ, active in one and inactive in another. Activity calls are given as the source filed them. Rule for the calls, unless noted: active = hit-call score of the fitted dose curve at least 0.9, where 1 is the maximum; inconclusive = response in the unintended direction; inactive = score below 0.9.
# Experiments:
# [1] = target: Estrogen receptor beta (Homo sapiens) (UniProt Q92731); assay: OT_ER_ERbERb_1440: Odyssey Thera (OT) 24-hour HEK293T Protein-Complementation Assay for Estrogen Receptor-beta/-beta Homodimer (AID 2283380);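 note: fluorescence gain from ER beta LBD homodimer complementation read by laser scanning cytometry; scored as signal increase over DMSO baseline for both agonists and antagonists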
# Summary of the method: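 HEK293T cells stably expressing human ER-beta LBD (aa 310-547) PCA homodimer pair, dosed 24 h; formaldehyde-fixed, Draq5-stained. Readout: increase in nuclear (agonist) or nuclear plus cytoplasmic (antagonist) fluorescence intensity versus DMSO, gain-of-signal fitting.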
# [2] = target: Estrogen receptor (Homo sapiens) (UniProt P03372); assay: OT_ERa_GFPERaERE_0480: Odyssey Thera (OT) 8-hour HeLa Transcription Induction Assay for Estrogen Receptor (AID 2283381; active = hit-call score of the fitted dose curve at least 0.9, where 1 is the maximum; inactive = score below 0.9)
# Summary of the method: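 An 8 h HeLa transcription-induction format with a GFP reporter under ERE control, read by fluorescence microscopy; single endpoint fitted positively with DMSO as baseline.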
# [3] = target: Estrogen receptor (Homo sapiens) (UniProt P03372); assay: OT_ERa_GFPERaERE_0120: Odyssey Thera (OT) 2-hour HeLa Transcription Induction Assay for Estrogen Receptor (AID 2283382)
# Summary of the method: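 Two-hour compound treatment of HeLa cells preceded microscopy imaging of an inducible fluorescent reporter. Image-based quantification gave one endpoint, analysed for signal increase relative to DMSO controls.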
# [4] = target: Bile acid receptor (Homo sapiens) (UniProt Q96RI1); assay: OT_FXR_FXRSRC1_0480: Odyssey Thera (OT) 8-hour HEK293T Protein-Complementation Assay for Farnesoid X receptor/SRC-1 Co-activator (AID 2283383)
# Summary of the method: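 Readings were taken 8 h after dosing HEK293T cells in a split-reporter complementation format pairing FXR with SRC-1. Increased fluorescence relative to DMSO-treated wells defined activity.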
# [5] = target: Retinoic acid receptor RXR-alpha (Homo sapiens) (UniProt P19793); assay: OT_NURR1_NURR1RXRa_1440: Odyssey Thera (OT) 24-hour HEK293T Protein Complementation Assay for Nurr1/retinoid X receptor (RXR) (AID 2283386)
# Summary of the method: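 Cell-based binding reporter: HEK293T cells, 24 h exposure, fluorescence-detected fragment complementation, DMSO as baseline.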
# [6] = target: Retinoic acid receptor RXR-alpha (Homo sapiens) (UniProt P19793); assay: OT_NURR1_NURR1RXRa_0480: Odyssey Thera (OT) 8-hour HEK293T Protein Complementation Assay for Nurr1/retinoid X receptor (RXR) (AID 2283385)
# Summary of the method: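 Gain in fluorescent complementation signal over DMSO, measured 8 hours after chemical dosing of human kidney HEK293T cells, indicated enhanced Nurr1–RXRα association.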
# [7] = target: Peroxisome proliferator-activated receptor gamma (Homo sapiens) (UniProt P37231); assay: OT_PPARg_PPARgSRC1_0480: Odyssey Thera (OT) 8-hour Protein-Complementation Assay for Peroxisome Proliferator-activated Receptor Gamma / SRC-1 Co-activator (AID 2283387);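 note: nuclear to cytoplasmic split Venus YFP fluorescence ratio reporting PPARg SRC-1 interaction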
# Summary of the method: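 Split-YFP (IFP1/IFP2) PPARg/SRC-1 reporter, HEK293T, 37 °C, 5% CO2; 8 h compound; formaldehyde fix + Draq5; high-content imaging, N/C ratio, ≥350 cells/image, positive direction vs DMSO.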
# [8] = target: human Norepinephrine Transporter (NET), SLC6A2 (gene 6530) (UniProt P23975); assay: NVS_TR_hNET: NovaScreen (NVS) Transporter Assay for human Norepinephrine Transporter (NET) (AID 2283377);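 note: cell-free membrane protein extracted from CHO cells expressing human NET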;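 for AC50: displacement of radioligand from human NET seen as loss of scintillation signal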
# Summary of the method: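 In this cell-free binding screen, chemicals at 25 uM (duplicate) compete with a radioligand for CHO-derived human NET over 1 hour, with filter-based radiodetection.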
# [9] = target: Peroxisome proliferator-activated receptor gamma (Homo sapiens) (UniProt P37231); assay: NVS_NR_hPPARg: NovaScreen (NVS) Nuclear Receptor Binding Assay for human Peroxisome Proliferator-activated Receptor gamma (PPARg) (AID 2283370)
# Summary of the method: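 Chemicals were tested first in duplicate at 25 uM, then in concentration series if active. Binding to cell-free PPARg protein was measured by fluorescence polarization after 2 h, with loss of signal scored against DMSO.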
# [10] = target: human Serotonin Transporter (SERT), SLC6A4 (gene 6532) (UniProt P31645); assay: NVS_TR_hSERT: NovaScreen (NVS) Transporter Assay for human Serotonin Transporter (SERT) (AID 2283372)
# Summary of the method: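 Human platelet membrane preparation; displacement of radioligand from serotonin transporter measured after 1 h by filtration and scintillation counting. Single 25 uM duplicate screen, then concentration series for actives, with DMSO as negative baseline.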
# [11] = target: human Dopamine Transporter (DAT), SLC6A3 (gene 6531) (UniProt Q01959); assay: NVS_TR_hDAT: NovaScreen (NVS) Transporter Assay for human Dopamine Transporter (DAT) (AID 2283374);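 note: activity means loss of bound radioligand signal relative to DMSO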
# Summary of the method: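 Extracted human SLC6A3 protein incubated 1 h with radioligand and test chemical; bound fraction separated on filters and counted. Single 25 uM duplicate screen preceded concentration-response follow-up; positive and negative controls on every plate.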
# [12] = target: rat Serotonin Transporter (SERT), Slc6a4 (gene 25553) (UniProt P31652); assay: NVS_TR_rSERT: NovaScreen (NVS) Transporter Assay for rat Serotonin Transporter (SERT) (AID 2283375)
# Summary of the method: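 Filtration-based radiodetection quantified loss of specific radioligand binding in rat forebrain membranes after 1 hour of chemical exposure, relative to DMSO. Chemicals were first tested in duplicate at 25 uM.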
# [13] = target: Bile acid receptor (Homo sapiens) (UniProt Q96RI1); assay: OT_FXR_FXRSRC1_1440: Odyssey Thera (OT) 24-hour HEK293T Protein-Complementation Assay for Farnesoid X receptor/SRC-1 Co-activator (AID 2283384)
# Summary of the method: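 Single endpoint, analysed for increased fluorescence against DMSO controls. HEK293T cells carrying FXR and SRC-1 linked to complementary reporter halves were exposed to chemicals for 24 h before reading.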
# [14] = target: Norway rat Vesicular Monoamine Transporter (VMAT2), neurotransmitter transporter, Slc18a2 (gene 25549) (UniProt Q01827); assay: NVS_TR_rVMAT2: NovaScreen (NVS) Transporter Assay for Norway rat Vesicular Monoamine Transporter (VMAT2), neurotransmitter transporter (AID 2283376);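 note: actives lower the bound radioligand signal below the DMSO level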
# Summary of the method: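 Binding endpoint from rat forebrain tissue, cell-free; 1 h incubation; filtered radioligand counted; 25 uM duplicate primary then dose series; DMSO negative control.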
# Chain of Estrogen receptor beta (Homo sapiens) (Q92731 whole entry, looked up, the tested form may be a part): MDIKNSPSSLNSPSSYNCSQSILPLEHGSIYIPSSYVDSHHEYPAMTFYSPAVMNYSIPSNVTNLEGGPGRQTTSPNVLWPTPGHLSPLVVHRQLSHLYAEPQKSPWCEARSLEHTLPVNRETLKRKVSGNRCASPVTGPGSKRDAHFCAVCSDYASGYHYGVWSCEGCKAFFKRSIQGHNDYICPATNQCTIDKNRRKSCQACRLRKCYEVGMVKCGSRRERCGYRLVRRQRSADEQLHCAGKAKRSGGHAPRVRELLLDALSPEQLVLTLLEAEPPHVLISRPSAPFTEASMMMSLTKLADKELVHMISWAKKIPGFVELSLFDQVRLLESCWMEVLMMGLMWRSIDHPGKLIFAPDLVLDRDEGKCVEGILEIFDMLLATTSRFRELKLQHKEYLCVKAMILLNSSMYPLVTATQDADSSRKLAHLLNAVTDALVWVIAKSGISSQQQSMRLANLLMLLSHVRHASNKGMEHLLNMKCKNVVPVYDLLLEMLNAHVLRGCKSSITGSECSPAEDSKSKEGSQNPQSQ
# Chain of Retinoic acid receptor RXR-alpha (Homo sapiens) (P19793 whole entry, looked up, the tested form may be a part): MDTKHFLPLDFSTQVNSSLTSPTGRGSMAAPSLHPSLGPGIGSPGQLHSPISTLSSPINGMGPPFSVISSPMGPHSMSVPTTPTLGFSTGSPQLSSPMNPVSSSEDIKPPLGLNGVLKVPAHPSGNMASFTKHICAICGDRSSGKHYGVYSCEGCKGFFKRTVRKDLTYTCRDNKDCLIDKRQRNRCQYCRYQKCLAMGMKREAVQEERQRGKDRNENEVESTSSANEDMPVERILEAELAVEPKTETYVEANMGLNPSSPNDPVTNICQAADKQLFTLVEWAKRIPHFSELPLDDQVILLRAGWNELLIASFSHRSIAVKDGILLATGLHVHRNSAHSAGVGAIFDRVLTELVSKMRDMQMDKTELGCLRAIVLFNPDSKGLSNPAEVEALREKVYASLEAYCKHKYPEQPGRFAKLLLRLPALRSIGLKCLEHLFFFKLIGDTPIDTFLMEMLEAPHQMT
# Chain of human Dopamine Transporter (DAT), SLC6A3 (gene 6531) (Q01959 whole entry, looked up): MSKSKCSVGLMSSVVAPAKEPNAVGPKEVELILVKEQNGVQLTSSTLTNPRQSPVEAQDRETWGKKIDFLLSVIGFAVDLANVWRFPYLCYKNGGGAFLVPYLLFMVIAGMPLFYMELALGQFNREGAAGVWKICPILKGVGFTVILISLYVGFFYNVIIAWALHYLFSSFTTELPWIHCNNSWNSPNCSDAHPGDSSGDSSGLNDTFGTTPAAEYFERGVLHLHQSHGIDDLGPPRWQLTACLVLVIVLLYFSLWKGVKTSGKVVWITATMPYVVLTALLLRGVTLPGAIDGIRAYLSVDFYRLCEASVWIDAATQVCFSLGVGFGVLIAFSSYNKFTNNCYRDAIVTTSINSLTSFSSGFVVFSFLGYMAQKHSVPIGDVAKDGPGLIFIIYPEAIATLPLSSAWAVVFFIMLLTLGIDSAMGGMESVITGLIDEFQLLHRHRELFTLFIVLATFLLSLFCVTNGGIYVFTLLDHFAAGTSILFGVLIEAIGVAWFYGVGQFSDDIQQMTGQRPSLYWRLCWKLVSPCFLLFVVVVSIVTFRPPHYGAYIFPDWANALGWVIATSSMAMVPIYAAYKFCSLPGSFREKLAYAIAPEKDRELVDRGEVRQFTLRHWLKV
# Chain of Estrogen receptor (Homo sapiens) (P03372 whole entry, looked up): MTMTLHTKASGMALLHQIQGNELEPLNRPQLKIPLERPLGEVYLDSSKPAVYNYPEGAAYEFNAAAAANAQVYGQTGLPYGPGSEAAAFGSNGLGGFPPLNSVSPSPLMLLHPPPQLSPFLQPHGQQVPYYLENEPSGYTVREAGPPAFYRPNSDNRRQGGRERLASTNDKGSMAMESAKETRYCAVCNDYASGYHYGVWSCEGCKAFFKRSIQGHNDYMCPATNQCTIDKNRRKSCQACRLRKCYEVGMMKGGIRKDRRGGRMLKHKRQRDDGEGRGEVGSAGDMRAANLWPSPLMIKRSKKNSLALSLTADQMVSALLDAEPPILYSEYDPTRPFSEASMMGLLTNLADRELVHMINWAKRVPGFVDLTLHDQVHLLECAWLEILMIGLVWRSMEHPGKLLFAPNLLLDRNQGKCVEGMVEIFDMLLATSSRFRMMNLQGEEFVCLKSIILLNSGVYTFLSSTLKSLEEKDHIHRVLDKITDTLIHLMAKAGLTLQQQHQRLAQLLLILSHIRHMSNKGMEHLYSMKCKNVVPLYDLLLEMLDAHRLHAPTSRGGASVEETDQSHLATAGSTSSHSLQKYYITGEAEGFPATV
# Chain of Peroxisome proliferator-activated receptor gamma (Homo sapiens) (P37231 whole entry, looked up): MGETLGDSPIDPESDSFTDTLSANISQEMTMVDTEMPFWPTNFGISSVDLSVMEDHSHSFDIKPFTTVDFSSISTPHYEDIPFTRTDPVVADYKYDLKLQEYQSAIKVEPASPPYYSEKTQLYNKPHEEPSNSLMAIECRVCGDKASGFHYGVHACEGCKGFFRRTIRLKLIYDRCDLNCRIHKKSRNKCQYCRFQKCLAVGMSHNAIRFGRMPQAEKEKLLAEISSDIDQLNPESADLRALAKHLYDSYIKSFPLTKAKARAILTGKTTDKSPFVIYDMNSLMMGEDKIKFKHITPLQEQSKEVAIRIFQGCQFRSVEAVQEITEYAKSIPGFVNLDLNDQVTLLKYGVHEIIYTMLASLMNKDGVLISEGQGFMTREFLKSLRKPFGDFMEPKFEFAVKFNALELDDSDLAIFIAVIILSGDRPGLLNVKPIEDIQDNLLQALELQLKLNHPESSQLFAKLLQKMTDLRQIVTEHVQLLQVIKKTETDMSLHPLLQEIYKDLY
# Chain of Bile acid receptor (Homo sapiens) (Q96RI1 whole entry, looked up): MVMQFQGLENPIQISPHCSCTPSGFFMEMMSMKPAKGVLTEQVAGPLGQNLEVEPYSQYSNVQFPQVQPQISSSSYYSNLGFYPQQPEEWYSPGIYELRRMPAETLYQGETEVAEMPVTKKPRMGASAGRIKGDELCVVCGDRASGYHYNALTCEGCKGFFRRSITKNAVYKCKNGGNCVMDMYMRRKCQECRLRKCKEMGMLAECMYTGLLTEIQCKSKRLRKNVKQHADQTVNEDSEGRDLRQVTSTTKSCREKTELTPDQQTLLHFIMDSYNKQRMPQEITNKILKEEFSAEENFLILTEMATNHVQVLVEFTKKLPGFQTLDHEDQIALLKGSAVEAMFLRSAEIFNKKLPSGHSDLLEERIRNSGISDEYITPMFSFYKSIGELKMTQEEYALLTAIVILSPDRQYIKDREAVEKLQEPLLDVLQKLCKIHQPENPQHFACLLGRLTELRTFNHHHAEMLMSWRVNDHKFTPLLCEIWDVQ
# Chain of human Norepinephrine Transporter (NET), SLC6A2 (gene 6530) (P23975 whole entry, looked up): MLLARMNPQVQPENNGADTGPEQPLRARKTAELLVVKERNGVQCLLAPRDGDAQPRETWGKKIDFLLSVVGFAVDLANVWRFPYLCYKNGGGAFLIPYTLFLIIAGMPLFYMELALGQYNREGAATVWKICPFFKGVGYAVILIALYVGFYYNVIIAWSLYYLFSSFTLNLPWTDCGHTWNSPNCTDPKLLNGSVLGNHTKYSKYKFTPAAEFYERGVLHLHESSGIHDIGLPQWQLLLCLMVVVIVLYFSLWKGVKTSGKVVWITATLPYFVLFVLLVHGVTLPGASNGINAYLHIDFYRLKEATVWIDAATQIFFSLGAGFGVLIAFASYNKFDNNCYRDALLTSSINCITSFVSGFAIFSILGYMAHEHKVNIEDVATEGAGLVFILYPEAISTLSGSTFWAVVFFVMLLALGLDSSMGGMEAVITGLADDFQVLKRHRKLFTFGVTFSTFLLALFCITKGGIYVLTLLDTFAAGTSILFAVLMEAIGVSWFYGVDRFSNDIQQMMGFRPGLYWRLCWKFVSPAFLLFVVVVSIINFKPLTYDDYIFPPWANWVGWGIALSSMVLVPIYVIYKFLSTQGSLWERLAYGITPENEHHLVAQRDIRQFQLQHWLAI
# Chain of rat Serotonin Transporter (SERT), Slc6a4 (gene 25553) (P31652 whole entry, looked up): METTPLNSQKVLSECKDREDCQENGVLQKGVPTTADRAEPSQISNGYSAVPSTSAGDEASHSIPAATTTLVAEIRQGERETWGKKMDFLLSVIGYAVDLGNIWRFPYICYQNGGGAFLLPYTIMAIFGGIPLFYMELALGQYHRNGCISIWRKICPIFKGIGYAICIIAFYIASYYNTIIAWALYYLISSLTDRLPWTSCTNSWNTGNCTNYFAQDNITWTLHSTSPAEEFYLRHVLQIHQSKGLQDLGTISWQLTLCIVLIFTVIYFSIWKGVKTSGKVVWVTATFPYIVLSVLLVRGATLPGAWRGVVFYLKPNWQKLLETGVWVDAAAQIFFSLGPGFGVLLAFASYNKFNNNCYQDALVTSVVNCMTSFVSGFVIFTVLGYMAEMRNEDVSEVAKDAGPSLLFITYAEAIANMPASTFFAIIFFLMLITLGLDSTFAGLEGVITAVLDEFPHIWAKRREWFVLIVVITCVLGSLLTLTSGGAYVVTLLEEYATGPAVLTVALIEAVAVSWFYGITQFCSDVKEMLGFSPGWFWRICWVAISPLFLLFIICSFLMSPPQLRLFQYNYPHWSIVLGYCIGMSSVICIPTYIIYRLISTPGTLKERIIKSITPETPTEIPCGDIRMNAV
# Chain of Norway rat Vesicular Monoamine Transporter (VMAT2), neurotransmitter transporter, Slc18a2 (gene 25549) (Q01827 whole entry, looked up): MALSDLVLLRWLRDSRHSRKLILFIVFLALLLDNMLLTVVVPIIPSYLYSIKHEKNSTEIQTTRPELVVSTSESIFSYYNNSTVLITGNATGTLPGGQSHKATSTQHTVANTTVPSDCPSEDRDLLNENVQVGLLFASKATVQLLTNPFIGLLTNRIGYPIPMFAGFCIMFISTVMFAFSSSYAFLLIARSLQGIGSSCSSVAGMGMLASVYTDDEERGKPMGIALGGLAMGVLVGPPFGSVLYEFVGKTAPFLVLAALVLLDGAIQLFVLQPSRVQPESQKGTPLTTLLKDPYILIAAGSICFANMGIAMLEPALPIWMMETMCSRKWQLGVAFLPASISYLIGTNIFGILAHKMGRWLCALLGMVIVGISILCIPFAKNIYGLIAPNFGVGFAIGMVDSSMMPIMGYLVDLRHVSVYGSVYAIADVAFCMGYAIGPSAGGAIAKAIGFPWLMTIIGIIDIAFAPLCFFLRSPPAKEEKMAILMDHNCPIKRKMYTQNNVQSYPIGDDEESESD
compound,measurement,setting,value
N#Cc1ccc(N(CC(N)=O)CC(F)(F)F)cc1C(F)(F)F,outcome,[1],inactive
same,outcome,[2],inactive
same,outcome,[3],inactive
same,outcome,[4],inactive
CCNc1nc(NC(C)C)nc(SC)n1,outcome,[1],inactive
same,outcome,[5],inactive
O=C(O)C(F)(F)C(F)(F)C(F)(F)C(F)(F)C(F)(F)F,outcome,[1],inactive
same,outcome,[2],inactive
same,outcome,[3],inactive
same,outcome,[6],inactive
same,outcome,[5],inactive
ClC1=C(Cl)[C@]2(Cl)[C@@H]3[C@@H](Cl)[C@H]4O[C@H]4[C@@H]3C1(Cl)C2(Cl)Cl,AC50,[1],14.4 µM (active)
same,outcome,[2],inactive
same,outcome,[3],inactive
same,AC50,[6],79.6 µM (active)
same,outcome,[6],inactive
same,AC50,[5],86 µM (active)
same,outcome,[5],inactive
CCOCCOC(C)=O,outcome,[2],inactive
same,outcome,[3],inactive
same,outcome,[6],inactive
O=C(NC(=O)c1c(F)cccc1F)Nc1cc(Cl)c(OC(F)(F)C(F)F)c(Cl)c1,outcome,[1],inactive
same,outcome,[2],inactive
same,outcome,[3],inactive
same,outcome,[6],inactive
same,outcome,[5],inactive
same,outcome,[7],inactive
Cc1ccc(O)c(C)c1,AC50,[8],11.5 µM (active)
same,outcome,[1],inactive
same,outcome,[2],inactive
same,outcome,[3],inactive
same,outcome,[6],inactive
same,outcome,[5],inactive
Oc1c(Cl)c(Cl)c(Cl)c(Cl)c1Cl,outcome,[9],inactive
same,outcome,[2],inactive
same,outcome,[3],inactive
same,outcome,[6],inactive
same,outcome,[5],inactive
Cc1cccc([N+](=O)[O-])c1,outcome,[2],inactive
same,outcome,[3],inactive
CCOP(=S)(OCC)SCSC(C)(C)C,outcome,[2],inactive
same,outcome,[3],inactive
same,outcome,[6],inactive
same,outcome,[5],inactive
same,outcome,[7],inactive
CN(C)CCO,outcome,[1],inactive
same,outcome,[2],inactive
same,outcome,[3],inactive
same,outcome,[6],inactive
same,outcome,[5],inactive
Cc1ccccc1CO[C@@H]1C[C@@]2(C(C)C)CC[C@]1(C)O2,AC50,[10],4.86 µM (active)
same,AC50,[11],11.2 µM (active)
same,AC50,[12],6.62 µM (active)
same,AC50,[6],81.2 µM (active)
same,outcome,[5],inactive
Cc1ccccc1[N+](=O)[O-],outcome,[1],inactive
same,outcome,[2],inactive
same,outcome,[3],inactive
same,outcome,[6],inactive
same,outcome,[5],inactive
C1CC2OC2CC1C1CO1 (stereo not given),outcome,[1],inactive
same,outcome,[2],inactive
same,outcome,[3],inactive
same,outcome,[4],inactive
same,outcome,[13],inactive
same,outcome,[6],inactive
same,outcome,[5],inactive
same,outcome,[7],inactive
ClC(Cl)=C(c1ccc(Cl)cc1)c1ccc(Cl)cc1,outcome,[11],inactive
same,outcome,[14],inactive
same,outcome,[2],inactive
same,AC50,[3],11.8 µM (active)
same,outcome,[3],inactive
same,AC50,[4],85 µM (active) and 83.5 µM (active) and 85.1 µM (active)
same,AC50,[13],93 µM (active) and 84.9 µM (active) and 88.2 µM (active)
same,AC50,[6],78.3 µM (active) [middle of 4 runs]
same,AC50,[5],79.2 µM (active) and 79.5 µM (active) and 80 µM (active)
same,outcome,[5],inactive
same,outcome,[7],inactive
Cc1ccccc1O,outcome,[1],inactive
same,outcome,[2],inactive
same,outcome,[3],inactive
same,outcome,[6],inactive
same,outcome,[5],inactive
Sc1ccccc1,outcome,[2],inactive
same,outcome,[3],inactive
ClC1=C(Cl)[C@]2(Cl)[C@@H]3[C@@H]4C[C@@H]([C@H]5O[C@@H]45)[C@@H]3[C@@]1(Cl)C2(Cl)Cl,outcome,[9],inactive
same,outcome,[2],inactive
same,outcome,[3],inactive
same,AC50,[6],77.7 µM (active) and 81.5 µM (active)
same,outcome,[5],inactive
O=C(N[C@H]1CN2CCC1CC2)c1cc2ccoc2cn1,AC50,[12],12.1 µM (active)
same,outcome,[1],inactive
same,outcome,[2],inactive
same,outcome,[3],inactive
same,outcome,[6],inactive
same,outcome,[5],inactive
c1cc2ccc3cccc4ccc(c1)c2c34,outcome,[2],inactive
same,outcome,[3],inactive
same,outcome,[4],inactive
same,outcome,[13],inactive
same,outcome,[6],inactive
same,outcome,[5],inactive
same,outcome,[7],inactive
CCCCCCOC(=O)c1ccccc1C(=O)OCCCCCC,outcome,[11],inactive
same,outcome,[2],inactive
same,outcome,[3],inactive
same,outcome,[6],inactive
same,outcome,[5],inactive
C=CC(=O)NCNC(=O)C=C,outcome,[1],inactive
same,outcome,[2],inactive
same,outcome,[3],inactive
same,outcome,[6],inactive
same,outcome,[5],inactive
same,outcome,[7],inactive
Clc1ccc(C(Cl)(Cl)Cl)cc1,outcome,[2],inactive
same,outcome,[3],inactive
same,outcome,[4],inactive
same,outcome,[13],inactive
same,outcome,[6],inactive
same,outcome,[5],inactive
O=C(NC(=O)c1cc(F)c(F)cc1Cl)Nc1cc(F)ccc1N1CCC(C(=O)O)CC1,outcome,[9],inactive
same,outcome,[2],inactive
same,outcome,[3],inactive
same,outcome,[6],inactive
same,outcome,[5],inactive
Clc1ccc(Cl)cc1,outcome,[1],inactive
same,outcome,[2],inactive
same,outcome,[3],inactive
same,outcome,[6],inactive
same,outcome,[7],inactive
O=S(=O)(O)C(F)(F)C(F)(F)C(F)(F)C(F)(F)F,outcome,[1],inactive
same,outcome,[2],inactive
same,outcome,[3],inactive
same,outcome,[6],inactive
same,outcome,[5],inactive
CCSC(=O)N(CC)C1CCCCC1,outcome,[2],inactive
same,outcome,[3],inactive
same,outcome,[4],inactive
same,outcome,[13],inactive
same,outcome,[6],inactive
same,outcome,[7],inactive
CC#Cc1cc(C)nc(Nc2ccccc2)n1,outcome,[8],inactive
same,outcome,[1],inactive
same,outcome,[2],inactive
same,outcome,[3],inactive
same,outcome,[6],inactive
same,outcome,[5],inactive
CN(C)c1nc(=O)n(C2CCCCC2)c(=O)n1C,outcome,[1],inactive
same,outcome,[2],inactive
same,outcome,[3],inactive
same,outcome,[4],inactive
same,outcome,[13],inactive
same,outcome,[6],inactive
same,outcome,[5],inactive
same,outcome,[7],inactive
c1ccc(-c2ccccc2)cc1,outcome,[8],inactive
same,outcome,[1],inactive
same,outcome,[2],inactive
same,outcome,[3],inactive
same,outcome,[4],inactive
same,outcome,[5],inactive
C=CC(N)=O,outcome,[2],inactive
same,outcome,[3],inactive
same,outcome,[6],inactive
same,outcome,[5],inactive
CCC(C)(CC)c1cc(NC(=O)c2c(OC)cccc2OC)on1,outcome,[1],inactive
same,outcome,[6],inactive
same,outcome,[5],inactive
same,outcome,[7],inactive
